Assay outcomes from PubChem.
Only some compounds are listed: those with a hit (about 1.6% of all), similar ones and a draw of the others.
KCNQ2 block: rat KCNQ2 potassium channel inhibitors, primary screen, cell-based, CHO-K1, FluxOR thallium flux, B-score; AID 2156, 2009; B-score at 10 µM; Potassium voltage-gated channel subfamily KQT member 2 (Rattus norvegicus), O88943; 20 min; active compounds read low; actives 1.1% (n = 310,000);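 active means fluorescence ratio B-score at most minus 3 library SDs, with starting brightness B-score within 2 library SDs, cut at about -5.5 in these data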
KCNQ2 pot: potentiators of rat KCNQ2 potassium channel; CHO-K1 KCNQ2, FluxOR thallium flux fluorescence; active compounds read high; B-score at 10 µM; actives 0.54% (n = 310,000); AID 2239, 2010;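 active means fluorescence ratio B-score at least 3 SD of library B-scores, with initial fluorescence B-score within 3 of them, cut at about 5.3 in these data; same plate scores as AID 2156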;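 further: B-score of peak minus minimum over baseline fluorescence ratio after K+ and Tl+ stimulus; positive B-score means potentiation of KCNQ2 with more thallium influx and brighter signal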
Kir21 confirm: mouse Kir2.1 channel blockers, retest, confirmation, cell-based, FluxOR thallium flux, duplicate. Kir2.1-expressing cells, FluxOR thallium flux fluorescence; active compounds read low. Tl flux remaining, % of negative control (active compounds read low), % at 10 µM. AID 2032, 2009. actives 41% (n = 2,300). shares compounds with KCNQ2 pot;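 active means Primary-screen hit whose thallium flux fell at least 3 control SD below untreated wells in both duplicates, with normal baseline fluorescence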
Target sequence (P35561 whole entry, looked up): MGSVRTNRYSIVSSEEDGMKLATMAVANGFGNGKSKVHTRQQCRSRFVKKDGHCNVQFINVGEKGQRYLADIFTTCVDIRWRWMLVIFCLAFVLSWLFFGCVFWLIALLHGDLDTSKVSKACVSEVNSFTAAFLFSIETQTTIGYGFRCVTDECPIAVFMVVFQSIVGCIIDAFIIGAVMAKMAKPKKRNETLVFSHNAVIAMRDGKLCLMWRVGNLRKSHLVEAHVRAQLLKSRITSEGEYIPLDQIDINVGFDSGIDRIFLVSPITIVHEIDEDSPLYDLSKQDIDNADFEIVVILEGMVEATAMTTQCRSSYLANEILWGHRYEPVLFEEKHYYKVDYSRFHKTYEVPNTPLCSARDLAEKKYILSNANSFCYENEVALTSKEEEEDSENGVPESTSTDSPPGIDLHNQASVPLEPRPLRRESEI
HEK293 Tl flux: alters thallium flux in parental HEK293 cells, Kir2.1 counter-screen; FluxOR thallium flux fluorescence; 0% = unstimulated blank wells; FluxOR signal as % of negative control (100 = no effect), % at 10 µM; actives 19% (n = 2,300); shares compounds with KCNQ2 pot; AID 2105;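 active means dye signal at least 3 control SD above or below untreated wells in both duplicates, raw fluorescence within 3, either direction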;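 further: percent is based on the flux ratio of peak minus minimum fluorescence over baseline F0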
CHO-K1 ctr: nonspecific thallium flux increase in parental CHO-K1, confirmation, counter-screen for KCNQ2 potentiator project, cell-based, FluxOR thallium flux, duplicate; shares compounds with KCNQ2 pot; parental CHO-K1 cells, FluxOR thallium flux fluorescence; zero = vehicle mean+3SD, 100% = vehicle-minus-blank window; activity increase over 3SD of controls, % at 10 µM; actives 43% (n = 1,200);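 active means signal rise of at least 3 SD above the untreated control mean, in both duplicate wells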;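 further: counter screen of KCNQ2 potentiator hits so any rise reflects channel-independent effects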
KCNQ1 pot spec: human KCNQ1 channel potentiation off-target, confirmation, selectivity assay for KCNQ2 potentiator project, cell-based, CHO, FluxOR thallium flux; shares compounds with KCNQ2 pot; activation over 3SD threshold, % at 10 µM; CHO KCNQ1 stable, FluxOR thallium flux fluorescence; beyond 3SD, as % of vehicle-control signal; AID 2283, 2010; actives 28% (n = 1,200);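 active means fluorescence ratio rise of at least 3 SD of vehicle wells above their mean, in both replicate wells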
KCNQ2 pot conf: rat KCNQ2 channel potentiators, confirmation, cell-based, CHO, FluxOR thallium flux, duplicate. shares compounds with KCNQ2 pot. CHO-KCNQ2 cells, FluxOR thallium flux fluorescence. potentiation, less the hit threshold, % at 10 µM. actives 68% (n = 1,200);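 active means fluorescence ratio rising 3 SD or more over the vehicle control mean in both replicates, plus primary screen hit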;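 further: peak minus minimum thallium fluorescence divided by baseline after K/Tl stimulus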
Kir21 spec: mouse Kir2.1 channel activation off-target, confirmation, selectivity assay for KCNQ2 potentiator project, cell-based, HEK293, FluxOR thallium flux. shares compounds with KCNQ2 pot. HEK293 Kir2.1, FluxOR thallium flux fluorescence. activity over 3SD threshold, % at 10 µM. actives 2% (n = 1,200). AID 2345, 2010;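 active means fluorescence ratio rise of at least 3 SD above the vehicle-control mean, seen in both replicates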
KCNQ2 W236L MoA: potentiators of retigabine-insensitive KCNQ2 W236L, mechanism study for KCNQ2 potentiator project, cell-based, rat KCNQ2 W236L, CHO, automated patch clamp; shares compounds with KCNQ2 pot; automated patch clamp current; current increase over 3SD of negative controls (%), active compounds read high, % at 25 µM; actives 10% (n = 940);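 active means current increase at least 3 SD of the untreated controls above them in both duplicate recordings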
Large screens that a line does not name were inactive (follow-up assays come after a bar, where shown).

COC(=O)C1(O)CC(CC(C)C)=NN1C(=O)c1ccccc1 (configuration not stated)	KCNQ2 pot 8.8 | Kir21 confirm inactive | HEK293 Tl flux inactive | CHO-K1 ctr 8.6 | KCNQ1 pot spec inactive | KCNQ2 pot conf 23 | Kir21 spec inactive | KCNQ2 W236L MoA inactive
CCCCN(C)C(=O)c1ccc2c(c1)S(=O)(=O)c1ccccc1C2=O	none
COC(=O)c1c(N2C(=O)CC(Sc3ccccc3C(=O)O)C2=O)sc2c1CCCC2 (configuration not stated)	none
N#C/C(=C\c1cccc(Oc2ccccc2)c1)C(=O)N1CCOCC1	KCNQ2 block -6.4 | Kir21 confirm 36% | HEK293 Tl flux inactive
CSc1nc2c(c(=O)[nH]1)C(c1ccc(Cl)cc1)CC(=O)N2 (configuration not stated)	none (no result: KCNQ2 pot) | Kir21 confirm inactive | HEK293 Tl flux inactive
CCN(CC)CC(=O)Nc1ccc(C)cc1C(=O)c1ccccc1	none (no result: KCNQ2 pot)
CC(=O)Nc1ccc(C(=O)Cn2c3[n+](c4c(F)c(F)ccc42)CCCCC3)cc1	none
O=C(Nc1ccc(C(=O)OC2CCCCC2)cc1)c1ccncc1	none (no result: KCNQ2 pot)
O=c1c2cc(Br)ccc2nc(-c2cccc(C(F)(F)F)c2)n1O	KCNQ2 pot 28 | Kir21 confirm inactive | HEK293 Tl flux 611% | CHO-K1 ctr inactive | KCNQ1 pot spec inactive | KCNQ2 pot conf 92 | Kir21 spec 14 | KCNQ2 W236L MoA inactive
Cc1ccc(NC(=O)C(=O)NNC(=O)c2cccs2)cc1	KCNQ2 pot 10 | Kir21 confirm inactive | HEK293 Tl flux 341% | CHO-K1 ctr inactive | KCNQ1 pot spec inactive | KCNQ2 pot conf 35 | Kir21 spec inactive | KCNQ2 W236L MoA inactive
COc1ccc(CCNC(=O)c2c(O)c3ccccc3[nH]c2=O)cc1OC	none (no result: KCNQ2 pot)
CCCc1nnc(SCC(=O)Nc2cccc(Cl)c2Cl)o1	none (no result: KCNQ2 pot)
C=CCN1C(=O)C(Cc2ccccc2)S/C1=N/N=C/c1cccs1 (configuration not stated)	none (no result: KCNQ2 pot)
Cc1ccc(S(=O)(=O)N2CCC(=O)N(C(COCc3ccc(C(F)(F)F)cc3)C(C)C)CC2)cc1 (configuration not stated)	none (no result: KCNQ2 pot)
Cc1ccc(C(C)C)c(OCC(=O)Nc2ccccc2N2CCN(C)CC2)c1	none (no result: KCNQ2 pot)
O=[N+]([O-])c1cc(C=Nc2cccc3c(O)cccc23)ccc1Cl	none (no result: KCNQ2 pot)
COc1ccccc1OCC(=O)N/N=C1/C=C(C)CC1	none (no result: KCNQ2 pot)
Cc1c(-c2ccccc2)sc2nc[nH]c(=S)c12	KCNQ2 pot 10.1 | Kir21 confirm inactive | HEK293 Tl flux inactive | CHO-K1 ctr inactive | KCNQ1 pot spec inactive | KCNQ2 pot conf 6.5 | Kir21 spec inactive | KCNQ2 W236L MoA inactive
CC(C)(C)OC(=O)C(C)(C)Sc1nnc(N)s1	none (no result: KCNQ2 pot)
O=C(NCC1CCN(Cc2cccc(Cl)c2)CC1)Nc1ccccc1Cl	none
CC(C)CN1C(=O)/C(=C/c2ccco2)NC1=S	none
CN1CCN(C(=S)NC(=O)c2ccccc2Br)CC1	none (no result: KCNQ2 pot)
O=C(NCCOc1ccccc1)c1cc2ccccc2o1	none (no result: KCNQ2 pot)
CC(=O)C(Cc1cccc(F)c1)(Cc1cccc(F)c1)C(C)=O	none (no result: KCNQ2 pot)
Cc1ccc(-n2cc(-c3ccccc3)c3c(N4CCOCC4)ncnc32)cc1	none (no result: KCNQ2 pot)
COc1ccccc1C(=O)NCCCNC(=O)c1ccccn1	none (no result: KCNQ2 pot)
S=C(Nc1ccc(Oc2ccccc2)cc1)Nc1cccnc1	KCNQ2 pot 17.8 | Kir21 confirm inactive | HEK293 Tl flux inactive | CHO-K1 ctr 8.9 | KCNQ1 pot spec inactive | KCNQ2 pot conf 83.0 | Kir21 spec inactive | KCNQ2 W236L MoA 4.7%
S=c1[nH]nc(-c2cccs2)n1/N=C/c1c(Cl)cccc1Cl	KCNQ2 pot 7.4 | Kir21 confirm inactive | HEK293 Tl flux inactive | CHO-K1 ctr inactive | KCNQ1 pot spec inactive | KCNQ2 pot conf 7.3 | Kir21 spec inactive | KCNQ2 W236L MoA inactive
CCOC(=O)c1c(-c2ccc(C)o2)csc1NC(=O)CN1CCOCC1	none (no result: KCNQ2 pot)
CC1(C)CC(=O)C2=C(C1)N(c1cccc(Cl)c1)C(=O)NC2(C(F)(F)F)C(F)(F)F	none
COc1ccccc1N1CCN(C(=O)c2cc3cc(C)ccc3[nH]2)CC1	none
CCOCCCNC(=O)c1ccc2c(c1)OCO2	none (no result: KCNQ2 pot)
CN(C(=O)CN1C(=O)C2C3CC(C(Br)C3Br)C2C1=O)C1CCCCC1 (configuration not stated)	none (no result: KCNQ2 pot)
COC(=O)c1cccc(CSc2nnc(-c3ccco3)n2-c2ccccc2)c1	none (no result: KCNQ2 pot) | Kir21 confirm 58% | HEK293 Tl flux 68%
COc1ccc(C2(O)CN(c3ccccc3)C3=[N+]2CCS3)cc1OC (configuration not stated)	none (no result: KCNQ2 pot)
CCOc1ccc(Nc2cc(C)nc3ccc(C)cc23)cc1	none (no result: KCNQ2 pot)
O=C(NC(=S)N1CCCCCC1)c1ccc(Cl)cc1Cl	KCNQ2 pot 9.1 | Kir21 confirm inactive | HEK293 Tl flux 238% | CHO-K1 ctr 27 | KCNQ1 pot spec 6.1 | KCNQ2 pot conf 12 | Kir21 spec inactive | KCNQ2 W236L MoA inactive
c1ccc(Nc2nc(NCc3ccco3)c3ccccc3n2)cc1	none (no result: KCNQ2 pot)
O=C(c1ccncc1)N1N=C(C2CC2)CC1(O)C(F)(F)F (configuration not stated)	KCNQ2 pot 6.5 | Kir21 confirm inactive | HEK293 Tl flux inactive | CHO-K1 ctr 56 | KCNQ1 pot spec inactive | KCNQ2 pot conf inactive | Kir21 spec inactive
CC(C)NCC(O)Cn1c2c(c3ccccc31)CCc1c-2cnn1-c1ccccc1 (configuration not stated)	none (no result: KCNQ2 pot) | Kir21 confirm 54% | HEK293 Tl flux inactive
N#Cc1c(C(F)(F)F)cc(-c2ccccc2)nc1SCc1nc(N)nc(N2CCOCC2)n1	KCNQ2 pot 10 | Kir21 confirm inactive | HEK293 Tl flux inactive | CHO-K1 ctr inactive | KCNQ1 pot spec inactive | KCNQ2 pot conf 17 | Kir21 spec inactive | KCNQ2 W236L MoA inactive
COc1cc(/C=C(\C#N)C(=O)N2CCOCC2)cc(Br)c1O	none (no result: KCNQ2 pot)
COc1ccccc1C(=O)NCC(=O)OCC(=O)c1ccc2c(c1)-c1ccccc1C2	none (no result: KCNQ2 pot)
